Laboratory results taken from PubChem BioAssay (NCATS).
Inconclusive results are not listed. Active and inactive are the calls of the source. Unless noted, calls come from the whole dose curve; as a rule, active = well fitted curve in either direction with a large enough effect (not every such curve was filed as active); inconclusive = small, poorly fitted or top-dose-only effect, or another doubt; inactive = flat fitted curve, though single readings scatter.

Columns and labels:
[1] = molecular target: Lysosomal acid glucosylceramidase (Homo sapiens) (UniProt P04062); assay: Glucocerebrosidase-p2 (AID 348; in the data active = potency below about 10 µM; note: potency is the fitted concentration of half-maximal effect); details: purified GBA, blue fluorogenic substrate, 40 min
Procedure, shortened: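 Normal human glucocerebrosidase (0.2 nM) with blue fluorogenic substrate (80 uM final) in citrate/phosphate pH 5.9 with 10mM sodium taurocholate, 0.01% tween-20; 40 min RT, NaOH/glycine stop; fluorescence Ex 365/Em 440; AC50 from a titration from 0.6 nM upwards.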

[2] = molecular target: Cytochrome P450 1A2 (Homo sapiens) (UniProt P05177); assay: p450-cyp1a2 (AID 410; calls by dose curve; note: potency is the fitted concentration of half-maximal effect)
Procedure, shortened: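 20nM CYP1A2, 100uM Luciferin-ME (=Km), 100mM KPO4; cpd 10 min RT; +NADPH regen, 60 min RT; stop/detect 20 min; luminescence. Normalized to furafylline 57 uM = full inhibition.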

[3] = molecular target: Glucocorticoid receptor (Homo sapiens) (UniProt P04150); assay: GR-GFP Redistribution (AID 450;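 active = compounds whose dose series gives a full or clear partial fitted curve of increased nuclear translocation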; note: potency is the fitted concentration of half-maximal effect); details: U2OS GR-GFP nuclear translocation, laser cytometry, 2 h
[4] = molecular target: Glucocorticoid receptor (Homo sapiens) (UniProt P04150); assay: GR-EFC Redistribution (AID 451; calls by dose curve; note: potency is the fitted concentration of half-maximal effect); details: CHO-K1 GR-EFC translocation, beta-gal luminescence, 2 h
Procedure, shortened: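 Translocation of GR-ED fusion to nuclear EA restores b-gal, read by luminescence after 1 h room-temperature detection. Engineered CHO-K1 biosensor cells, 1,000/well, exposed 2 h at 37 C to titrations up to 46 uM final.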

[5] = molecular target: Mitogen-activated protein kinase 10 (Mus musculus) (UniProt Q61831); assay: JNK3 AlphaScreen Assay (AID 530);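 note: kinase came from lysate of stimulated human HepG2 cells; signal reports phosphorylation of biotinylated GST-cJun 1-79 at Ser73 with 10 µM ATP; % is set by controls: 0 for no effect and ±100 for the full control effect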
Procedure, shortened: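 Kinase buffer: 20 mM Tris-HCl pH 7.6, 10 mM MgCl2, 1 mM DTT, 0.1 mM Na3VO4, 0.01% Tween-20; ATP 10 uM. Substrate biotin-GST-cJun(1-79), enzyme from activated HepG2 lysates. Detection by Ser73 phospho-antibody AlphaScreen.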

[6] = molecular target: 3',5'-cyclic-AMP phosphodiesterase 4B (Homo sapiens) (UniProt Q07343); assay: qHTS Assay for Inhibitors of PDE-IV (AID 607; active = well fitted activation curve with a large enough effect in the main read-out, with a control signal flat, not every such curve was filed as active; note: % of control where 0% means no effect)
Procedure, shortened: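 HEK293 ACTOne cells with CNG channel (1000/well), endogenous PDE4; membrane potential dye, compounds up to 22.9 uM final. Fluorescence Ex 535/Em 590; RO 20-1724 (100 uM final) as reference.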

[7] = molecular target: Cytochrome P450 3A4 (Homo sapiens) (UniProt P08684); assay: qHTS Assay for Activators of Cytochrome P450 3A4 (AID 885; active = well fitted curve in the direction sought with a large enough effect; an effect the other way counts as inactive or inconclusive; note: nearly all actives have a fitted effect of over 65% in size)
Procedure, shortened: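 Human CYP3A4 dealkylates Luciferin-PPXE to luciferin, which luciferase detection converts to light. Substrate was at its KM (25uM), buffer 200mM KPO4, reaction 60 min at RT.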

[8] = Counterscreen qHTS for small molecule stabilizers of the endoplasmic reticulum resident proteome: GLuc-NoTag assay (AID 1508627; active = well fitted curve in the direction sought with a large enough effect; an effect the other way counts as inactive or inconclusive; note: potency is the fitted concentration of half-maximal effect;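 for activity change, negative = inhibition: SH-SY5Y cells given compound then 100 nM thapsigargin to empty ER calcium; 0% = thapsigargin alone and -100% = DMSO vehicle control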)
Procedure, shortened: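 Counterscreen line: SH-SY5Y-GLuc-NoTag cells, treated with compound 19 hr before a 4 hr, 100 nM thapsigargin calcium depletion. Secreted Gaussia luciferase in the medium was measured by luminescence after coelenterazine was added (0.07x final), with cells unlysed.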

[9] = AP1 Signaling Pathway (AID 357); details: ME-180 AP-1-bla reporter, EGF-induced, beta-lactamase ratio, 5 h; at 7.69 µM (top of the series) unless noted;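 note: ME-180 reporter cells stimulated with EGF at its EC50 level; % is set by controls: 0 for no effect and ±100 for the full control effect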
Procedure, shortened: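 Titration-series screen for positive or negative modulators of EC50 EGF-induced signaling in ME-180 cells carrying an AP-1-driven beta-lactamase reporter. After 5 hours at 37 degrees Celsius, CCF4 460nm/530nm emission ratio gave %Activity; AC50 values derived.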

[10] = NFAT Signaling Pathway (AID 444); details: Jurkat NFAT-bla M1, carbachol, beta-lactamase ratio, 5 h; at 7.69 µM (top of the series) unless noted;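 note: carbachol stimulus at about its EC50 of 1 µM final; % is set by controls: 0 for no effect and ±100 for the full control effect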
Procedure, shortened: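 Read-out: CCF4 FRET ratio (460 nm/530 nm) after 1 h RT dye loading, used for %activity and AC50 from titration series. Cells: Jurkat NFAT-β-lactamase/M1 line, treated with compound plus 1 uM carbachol for 5 h, 37 °C.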

[11] = Stat Signaling Pathway (AID 446); details: ME-180 SIE beta-lactamase reporter, IL-6 stimulated, 5 h; at 7.69 µM (top of the series) unless noted;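 note: ME-180 cervical cancer cells given 40 pM IL-6 alongside compound; SIE-controlled beta-lactamase reporter measured as 460/530 nm FRET emission ratio; % is set by controls: 0 for no effect and ±100 for the full control effect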
Procedure, shortened: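 Normalization used AC90 stimulation (300 pM IL-6) and AC90 inhibition (125 nM pan-JAK inhibitor at 40 pM IL-6). The underlying signal is SIE-driven beta-lactamase in ME-180 cells after 5 h IL-6 exposure with compound.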

[12] = Confirmation and Secondary Assay for Modulators of Hemoglobin Beta Chain Splicing at IVS2 654 locus (AID 910; active = well fitted curve in the direction sought with a large enough effect; an effect the other way counts as inactive or inconclusive;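 note: HeLa cells stably carrying EGFP split by mutant beta-globin IVS2-654 intron; per-well total GFP intensity by laser scanning cytometry after 2-day treatment; % of control where 0% means no effect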)
Procedure, shortened: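 Readout: per-well total peak green fluorescence (488 nm ex, 500–520 nm em) from objects 5–250 µm, reflecting correct splicing of an EGFP-654 reporter. Compounds were applied for 2 days at 37 °C to overnight-plated HeLa EGFP-654 cells; controls were DMSO and 500 nM IVS2-654 PNA.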

[13] = qHTS Assay for Lipid Storage Modulators (AID 1519; calls by dose curve); details: Drosophila S3 cells, BODIPY lipid droplet/cell ratio, laser cytometry, cells loaded with oleic acid; for activity change, negative = inhibition: at 57.5 µM (top of the series)
Procedure, shortened: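 Cells seeded at 5,000 per well were treated with compounds over a concentration series and loaded with oleic acid (400 uM, as added). Lipid droplet fluorescence (488 nm excitation, 500-530 nm channel) was read by laser-scanning cytometry and normalized to 20 uM Triacsin C.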

[14] = molecular target: Ubiquitin carboxyl-terminal hydrolase 1 (Homo sapiens) (UniProt O94782); assay: Inhibitors of USP1/UAF1: Pilot qHTS (AID 504865; active = well fitted curve in the direction sought with a large enough effect; an effect the other way counts as inactive or inconclusive;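 note: rhodamine fluorescence freed from ubiquitin-rhodamine substrate followed over time; top concentration of the series differs between compounds; % is set by controls: 0 for no effect and ±100 for the full control effect; nearly all actives have a fitted effect of over 35% in size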)
Procedure, shortened: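 In 50mM HEPES pH 7.8 containing 0.5mM EDTA, 1mM TCEP, 0.1 mg/ml BSA and 0.01% Tween-20, 1nM USP1/UAF1 is exposed to compound for 15 min, then Ub-Rho (150nM final) is added and fluorescence is read over time.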

[15] = Cell Viability qHTS for small molecule stabilizers of the endoplasmic reticulum resident proteome (AID 1508629; active = well fitted curve in the direction sought with a large enough effect; an effect the other way counts as inactive or inconclusive); details: cell viability counter-screen, 100 nM thapsigargin for final 4 h
[16] = Confirmatory qHTS for small molecule stabilizers of the endoplasmic reticulum resident proteome: Secreted ER Calcium Modulated Protein (SERCaMP) assay (AID 1508628; active = well fitted curve in the direction sought with a large enough effect; an effect the other way counts as inactive or inconclusive; note: nearly all actives have a fitted effect of over 40% in size; note: potency is the fitted concentration of half-maximal effect)
Procedure, shortened: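 GLuc-SERCaMP-expressing SH-SY5Y cells, pretreated 16 h with compound, are challenged with thapsigargin to empty ER calcium stores; after 4 h, coelenterazine is added directly to the medium and luminescence is imaged.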

[17] = qHTS Assay for Identification of Small Molecule Agonists for Hypoxia Response Element Signaling Pathway (AID 914; active = well fitted activation curve with a large enough effect in the signal ratio, with a control signal flat, not every such curve was filed as active; the % refers to the signal ratio; note: potency is the fitted concentration of half-maximal effect); details: ME-180 HRE-bla reporter, beta-lactamase ratio, CoCl2, 17 h; activation: stronger effect = higher value
Procedure, shortened: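 ME-180 cells carrying an HRE-driven beta-lactamase reporter were treated with compounds in a titration series plus an EC50 level of CoCl2 for 17 h at 37 degrees Celsius; CCF4 readout as the 460nm/530nm ratio gave AC50 values.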

[18] = measured here: cell count channel max response
[19] = measured here: lipid channel max response

3',5'-cyclic-AMP phosphodiesterase 4B (Homo sapiens), sequence (Q07343 whole entry, looked up): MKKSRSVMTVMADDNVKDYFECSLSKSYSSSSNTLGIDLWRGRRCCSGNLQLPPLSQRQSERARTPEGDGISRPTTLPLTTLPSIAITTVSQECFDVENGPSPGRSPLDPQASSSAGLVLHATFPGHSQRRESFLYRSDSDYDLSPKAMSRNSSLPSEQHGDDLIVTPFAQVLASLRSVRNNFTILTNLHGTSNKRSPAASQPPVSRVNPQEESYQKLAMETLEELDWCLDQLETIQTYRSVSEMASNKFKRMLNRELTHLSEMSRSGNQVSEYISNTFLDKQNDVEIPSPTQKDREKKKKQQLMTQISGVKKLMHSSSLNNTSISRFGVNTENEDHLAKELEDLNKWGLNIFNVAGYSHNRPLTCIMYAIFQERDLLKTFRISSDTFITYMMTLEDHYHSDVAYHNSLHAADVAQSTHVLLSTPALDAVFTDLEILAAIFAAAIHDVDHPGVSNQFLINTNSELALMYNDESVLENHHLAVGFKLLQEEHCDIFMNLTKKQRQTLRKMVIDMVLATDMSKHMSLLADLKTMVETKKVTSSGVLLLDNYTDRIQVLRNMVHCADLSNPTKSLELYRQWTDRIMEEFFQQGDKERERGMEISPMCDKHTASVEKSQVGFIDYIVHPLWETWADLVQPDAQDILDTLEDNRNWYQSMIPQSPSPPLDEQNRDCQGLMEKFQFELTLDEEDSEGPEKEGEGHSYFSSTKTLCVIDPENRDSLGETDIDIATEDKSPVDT
Cytochrome P450 3A4 (Homo sapiens), sequence (P08684 whole entry, looked up): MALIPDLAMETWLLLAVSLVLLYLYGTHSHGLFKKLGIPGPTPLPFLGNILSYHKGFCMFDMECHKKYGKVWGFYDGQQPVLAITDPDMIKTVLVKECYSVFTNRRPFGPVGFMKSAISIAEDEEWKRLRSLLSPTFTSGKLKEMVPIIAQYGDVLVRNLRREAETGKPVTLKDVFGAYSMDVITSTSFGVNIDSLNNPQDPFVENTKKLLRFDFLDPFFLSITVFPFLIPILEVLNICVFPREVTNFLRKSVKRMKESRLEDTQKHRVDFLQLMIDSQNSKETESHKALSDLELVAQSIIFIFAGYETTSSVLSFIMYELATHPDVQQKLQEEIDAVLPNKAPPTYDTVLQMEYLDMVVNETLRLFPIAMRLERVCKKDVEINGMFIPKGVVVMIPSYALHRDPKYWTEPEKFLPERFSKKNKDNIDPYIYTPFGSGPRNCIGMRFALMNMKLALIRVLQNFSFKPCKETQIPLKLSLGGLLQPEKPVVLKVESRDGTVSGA
Cytochrome P450 1A2 (Homo sapiens), sequence (P05177 whole entry, looked up): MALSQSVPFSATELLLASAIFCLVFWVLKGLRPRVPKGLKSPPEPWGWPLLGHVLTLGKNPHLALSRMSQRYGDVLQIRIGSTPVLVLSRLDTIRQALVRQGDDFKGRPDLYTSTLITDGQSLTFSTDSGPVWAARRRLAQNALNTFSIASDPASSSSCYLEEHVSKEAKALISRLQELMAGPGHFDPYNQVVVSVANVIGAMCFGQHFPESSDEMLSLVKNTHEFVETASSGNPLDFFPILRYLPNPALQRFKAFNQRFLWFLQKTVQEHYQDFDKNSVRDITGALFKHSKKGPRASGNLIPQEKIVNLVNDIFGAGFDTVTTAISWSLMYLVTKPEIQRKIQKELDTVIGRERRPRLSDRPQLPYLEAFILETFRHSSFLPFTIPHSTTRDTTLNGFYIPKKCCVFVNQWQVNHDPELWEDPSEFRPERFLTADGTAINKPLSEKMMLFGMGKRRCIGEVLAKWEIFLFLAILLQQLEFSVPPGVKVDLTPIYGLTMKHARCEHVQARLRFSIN
Glucocorticoid receptor (Homo sapiens), sequence (P04150 whole entry, looked up, the tested form may be a part): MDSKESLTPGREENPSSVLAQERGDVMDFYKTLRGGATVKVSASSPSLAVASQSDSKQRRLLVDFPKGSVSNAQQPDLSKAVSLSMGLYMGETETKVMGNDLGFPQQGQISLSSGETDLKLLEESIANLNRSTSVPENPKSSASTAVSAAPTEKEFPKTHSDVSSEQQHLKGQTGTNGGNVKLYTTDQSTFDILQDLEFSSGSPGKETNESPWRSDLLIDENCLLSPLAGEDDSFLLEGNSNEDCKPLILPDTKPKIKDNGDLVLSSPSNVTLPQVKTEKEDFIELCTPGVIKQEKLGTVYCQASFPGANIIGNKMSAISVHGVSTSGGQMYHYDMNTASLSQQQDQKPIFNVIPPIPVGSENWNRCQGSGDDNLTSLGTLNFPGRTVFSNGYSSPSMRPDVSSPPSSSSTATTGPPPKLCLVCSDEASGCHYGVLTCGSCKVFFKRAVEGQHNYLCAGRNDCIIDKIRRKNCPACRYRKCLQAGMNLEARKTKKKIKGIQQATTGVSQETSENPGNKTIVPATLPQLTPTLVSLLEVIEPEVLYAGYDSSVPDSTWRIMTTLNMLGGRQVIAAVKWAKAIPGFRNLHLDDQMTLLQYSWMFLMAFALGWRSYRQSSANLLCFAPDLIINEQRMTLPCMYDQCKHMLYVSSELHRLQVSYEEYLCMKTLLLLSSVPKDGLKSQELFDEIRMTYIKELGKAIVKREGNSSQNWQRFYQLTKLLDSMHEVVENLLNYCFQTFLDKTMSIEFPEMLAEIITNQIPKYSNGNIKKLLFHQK
Lysosomal acid glucosylceramidase (Homo sapiens), sequence (P04062 whole entry, looked up): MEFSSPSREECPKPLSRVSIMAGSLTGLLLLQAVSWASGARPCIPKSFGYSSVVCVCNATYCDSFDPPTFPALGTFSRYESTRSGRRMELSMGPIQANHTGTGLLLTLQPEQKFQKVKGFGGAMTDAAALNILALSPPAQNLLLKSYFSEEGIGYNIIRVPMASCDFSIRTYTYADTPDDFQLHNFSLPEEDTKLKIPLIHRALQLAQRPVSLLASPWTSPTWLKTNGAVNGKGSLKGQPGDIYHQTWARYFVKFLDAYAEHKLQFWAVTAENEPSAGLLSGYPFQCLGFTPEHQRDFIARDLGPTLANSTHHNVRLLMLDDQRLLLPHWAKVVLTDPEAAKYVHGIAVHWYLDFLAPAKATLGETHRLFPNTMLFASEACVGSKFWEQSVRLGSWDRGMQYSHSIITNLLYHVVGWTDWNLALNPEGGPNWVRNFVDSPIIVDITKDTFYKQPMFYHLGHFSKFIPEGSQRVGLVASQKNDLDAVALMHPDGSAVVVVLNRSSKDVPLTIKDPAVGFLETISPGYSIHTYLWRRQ
Ubiquitin carboxyl-terminal hydrolase 1 (Homo sapiens), sequence (O94782 whole entry, looked up): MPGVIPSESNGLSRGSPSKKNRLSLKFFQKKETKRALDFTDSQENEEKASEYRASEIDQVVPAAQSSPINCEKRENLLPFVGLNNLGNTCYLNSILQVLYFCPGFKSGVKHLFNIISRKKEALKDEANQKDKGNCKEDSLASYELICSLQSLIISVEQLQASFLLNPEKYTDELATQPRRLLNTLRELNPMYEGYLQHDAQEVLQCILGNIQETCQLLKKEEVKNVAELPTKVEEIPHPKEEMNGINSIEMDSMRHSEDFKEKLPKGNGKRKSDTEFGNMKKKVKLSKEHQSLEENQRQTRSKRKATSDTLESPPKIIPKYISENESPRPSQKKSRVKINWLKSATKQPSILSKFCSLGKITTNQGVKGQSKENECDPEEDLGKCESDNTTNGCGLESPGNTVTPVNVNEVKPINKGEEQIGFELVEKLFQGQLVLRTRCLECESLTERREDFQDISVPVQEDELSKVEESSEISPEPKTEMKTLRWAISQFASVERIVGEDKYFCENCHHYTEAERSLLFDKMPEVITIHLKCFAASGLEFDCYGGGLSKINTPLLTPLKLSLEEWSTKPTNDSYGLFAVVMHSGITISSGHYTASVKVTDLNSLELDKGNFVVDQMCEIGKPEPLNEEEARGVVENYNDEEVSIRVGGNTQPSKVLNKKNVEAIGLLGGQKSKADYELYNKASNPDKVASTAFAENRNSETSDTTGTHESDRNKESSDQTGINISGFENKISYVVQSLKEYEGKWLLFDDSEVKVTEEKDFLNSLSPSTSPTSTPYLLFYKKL

COCCn1c(=O)c(-c2cc(F)cc(F)c2)nc2cnc(N3CCNCC3)nc21
active: Potency [2] 6.31 µM
inactive: Potency [1] > 11.4 µM | Potency [3] > 9.22 µM | Potency [4] > 46 µM | outcome [5] | Potency [6] | Potency [7] | Potency [8]

COc1ccc(-n2c(=O)c(C)nc3cnc(N4CCNCC4)nc32)cc1
active: Potency [2] 15.8 µM
inactive: Potency [1] > 11.4 µM | activity change, negative = inhibition [9] -6.88% | activity change, negative = inhibition [10] -7.6% | activity, negative = inhibition [11] 7.09% | Potency [3] > 9.22 µM | Potency [4] > 46 µM | outcome [5] | Potency [7] | Potency [8]

Cc1cccc(CNc2cc(-c3ccccc3CN(C)C)ncn2)c1
inactive: Potency [1] > 11.4 µM | activity change, negative = inhibition [9] 9.15% | activity, negative = inhibition [11] 11.7% | Potency [3] > 46 µM | Potency [4] > 46 µM | outcome [5] | Potency [7] | outcome [12] | activity change, negative = inhibition [13] 2.35% | Potency [14] | max response [15] -21.4%
active: Potency [2] 25.1 µM
2.52%: max response [13, 18]
10%: max response [13, 19]

O=C(CCCN1C(=O)c2cccc3cccc(c23)C1=O)N1CCN(Cc2ccc3c(c2)OCO3)CC1
inactive: max response [15] -13.9%
active: Potency [16] 27.3 µM

COCCn1c(=O)c(-c2ccccc2)nc2cnc(N3CCNCC3)nc21
inactive: Potency [1] > 11.4 µM | Potency [3] > 9.22 µM | Potency [4] > 46 µM | outcome [5] | Potency [6] | Potency [8]
active: Potency [17] 3.16 µM

O=c1c(CCc2ccccc2)nc2cnc(N3CCNCC3)nc2n1CCc1ccccc1
inactive: activity change, negative = inhibition [9] 9.43% | activity change, negative = inhibition [10] 27.2% | activity, negative = inhibition [11] 16.4% | Potency [3] > 9.22 µM | Potency [4] > 46 µM | outcome [5] | activity change, negative = inhibition [13] 2.33% | Potency [16] | max response [15] -5.58%
-3.07%: max response [13, 19]
-7.41%: max response [13, 18]

COc1ncc2nc(CCc3ccccc3)c(=O)n(C3CC3)c2n1
inactive: Potency [1] > 11.4 µM | activity change, negative = inhibition [9] -0.42% | activity change, negative = inhibition [10] 0.053% | activity, negative = inhibition [11] -2.79% | Potency [3] > 9.22 µM | Potency [4] > 46 µM | outcome [5] | Potency [6] | Potency [7] | Potency [8]
active: Potency [2] 3.16 µM

COc1ccccc1-c1ccc2ncnc(N3CCN(C)CC3)c2c1
inactive: activity change, negative = inhibition [9] 2.3% | activity change, negative = inhibition [10] 4.65% | activity, negative = inhibition [11] 2.98% | Potency [3] > 46 µM | Potency [4] > 46 µM | outcome [5] | Potency [6] | Potency [7] | outcome [12] | Potency [14]
active: Potency [2] 3.16 µM | Potency [8] 44.7 µM
